Source: PubChem BioAssay
A number with no mark means an inactive call. Active and inactive are the calls of the source.

test: MM1S myeloma cell viability, profiling panel, resazurin fluorescence, basal, 24 h, PK04 Diversity Set (AID 1174); details: higher = more signal, called active from +8 up or from −8 down;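 further: MM1S multiple myeloma cell line; test concentration not given here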

Going from `CCCC[C@@H]1C[C@H]1[C@@H](NC(=O)c1ccco1)c1ccc(-c2ccccc2)cc1` to `CCCC[C@@H]1C[C@H]1[C@@H](NC(=O)c1ccco1)c1ccccc1C(F)(F)F`, the z-score rises from -1.52 to -1.25.

Going from `O=C1O[C@@H](c2ccccc2)[C@@H](c2ccccc2)N2[C@@H](c3ccccc3OCCO)[C@]3(C(=O)Nc4ccc(C#CC5=CCCCC5)cc43)[C@@H](C(=O)N3CCCCCCC3)[C@H]12` to `COc1cc2c(cc1OC)CN(C(=O)[C@@H]1[C@H]3C(=O)O[C@H](c4ccccc4)[C@H](c4ccccc4)N3[C@H](c3ccc(O)cc3)[C@@]13C(=O)Nc1ccccc13)CC2`, the z-score rises from -6.31 to 0.118.

Going from `O=C1NC(=O)C2C1C=CC(C(O)c1cccs1)N2Nc1ccc(Cl)cc1Cl` (stereo unspecified) to `CC1(C)C2C=C(C(O)C3C=CC4C(=O)NC(=O)C4N3Nc3ccc(Cl)cc3Cl)C[C@@H]1C2` (stereo partly specified), the z-score falls from -0.597 to -1.9.

Going from `COC(=O)[C@]1(CCC(=O)OC(C)(C)C)N=C(c2ccc(OCCCO)cc2)O[C@@H]1c1ccccc1CN=[N+]=[N-]` to `COCCCNC(=O)[C@@]1(C)c2ccccc2C(=O)N(C(C)C)[C@H]1c1ccc(CO)cc1`, the z-score rises from -5.09 to -0.18.

Going from `C=C(COC)C(=O)CC[C@@H](OC(C)=O)c1ccc(CO)o1` to `C=C(C(=O)CC[C@@H](OC(=O)c1cccnc1)c1ccccc1OCCO)C(C)C`, the z-score falls from 0.145 to -0.444.

First: COC(=O)c1c(CC[C@@H](CO)NC(=O)NCCn2cc(C3(O)CCCC3)nn2)oc(C(C)=O)c1C(=O)OC
Second: CC(C)NC(=O)[C@@]1(c2ccc([N+](=O)[O-])cc2)CC(=O)N(C2CCCCC2)[C@@H]1c1ccc(CO)cc1I
The z-score of the first is lower: -0.691 for the first, 0.507 for the second.

Going from `CCOC(=O)C[C@H]1[C@H](OC(=O)c2ccc(C(=O)c3ccccc3)cc2)[C@@H](NC(=O)c2ccccc2)c2cc(OCCCO)ccc2N1C(=O)c1ccc2ccccc2n1` to `C=CCC(OC(C)=O)[C@@H]1[C@@H](N(Cc2ccc(-c3ccccc3)cc2)C(=O)Cc2ccc(OC)cc2)c2cc(OCCCO)ccc2N1C(=O)Cc1ccc2ccccc2c1` (stereo partly specified), the z-score falls from -0.145 to -0.541.

Compared with `COc1cc(NN2C(C(O)c3ccco3)C=CC3C(=O)N(c4ccccc4)C(=O)C32)cc(OC)c1OC` (stereo unspecified), `O=C1C2C=CC(C(O)c3cccc4ccccc34)N(Nc3ccccc3F)C2C(=O)N1c1ccccc1` (stereo unspecified) is higher in z-score: -1.68 for the first, -0.186 for the second.

Going from `O=C(NC1CC1)[C@@H]1c2ccccc2C(=O)N(Cc2ccccc2Cl)[C@H]1c1ccc(CO)cc1` to `O=C1c2ccccc2[C@](Cc2ccccc2I)(C(=O)NCC(F)(F)F)[C@H](c2ccc(CO)cc2)N1Cc1ccccc1Cl`, the z-score rises from -0.0621 to 0.519.

Compared with `Cc1ccc(S[C@]2(C(=O)O)CC(=O)N(C(C)C)[C@@H]2c2ccc(CO)cc2I)cc1`, `Cc1ccc(S[C@]2(C(=O)NC3CC3)CC(=O)N(Cc3ccccc3)[C@@H]2c2ccc(CO)cc2I)cc1` is lower in z-score: -1.66 for the first, -2.45 for the second.

Going from `COc1ccc(C#Cc2ccc3c(c2)[C@]2(C(=O)N3)[C@H](C(=O)NC[C@H](O)c3ccccc3)[C@H]3C(=O)O[C@H](c4ccccc4)[C@H](c4ccccc4)N3[C@@H]2c2ccc(O)cc2)cc1` to `COC(=O)C(CC#Cc1ccc2c(c1)[C@]1(C(=O)N2)[C@H](C(=O)Nc2nc3ccccc3s2)[C@H]2C(=O)O[C@H](c3ccccc3)[C@H](c3ccccc3)N2[C@@H]1c1ccc(O)cc1)C(=O)OC`, the z-score rises from -2.61 to 0.792.

Compared with `COC(=O)[C@@]1(Cc2ccc(F)cc2)[C@H]2c3cc(C(=O)N4CCCC4)n(Cc4ccc(S(C)(=O)=O)cc4)c3C[C@H]2CN1C(=O)c1ccccc1`, `C=CCOC(=O)[C@H]1[C@@H]2C(=O)O[C@@H](c3ccccc3)[C@@H](c3ccccc3)N2[C@@H](c2ccc(OCCOC(=O)[C@H]3C[C@H]4C(=O)N[C@@H](CCCCNC(C)=O)C(=O)N4[C@H]3c3ccc(O)cc3)cc2)[C@]12C(=O)Nc1ccc(I)cc12` is lower in z-score: -1.03 for the first, -1.18 for the second.

Compound `CC1CC/C=C\[C@H]2OC34C=CCN(C(C)(C)C)C(=O)[C@H]3N(CCO)C(=O)[C@@H]4C2C(=O)O1` (stereo partly specified) has a z-score of -0.0542.

For `COc1ccc(C(=O)Nc2ccc(CN3C(=O)[C@]4(O[C@H](CCO)[C@@H]([Si](C)(C)c5ccc(OC)cc5)[C@@H]4C)c4ccccc43)cc2)cc1`, the z-score was -9.1 (active).
